This note sets out measurements from paper PMC5700166.

Test [1] concerns the target T1, GST-Nv-NF-kB (Ser allele) (Nematostella vectensis, UniProt A7UNT2 2-411).
T1 sequence: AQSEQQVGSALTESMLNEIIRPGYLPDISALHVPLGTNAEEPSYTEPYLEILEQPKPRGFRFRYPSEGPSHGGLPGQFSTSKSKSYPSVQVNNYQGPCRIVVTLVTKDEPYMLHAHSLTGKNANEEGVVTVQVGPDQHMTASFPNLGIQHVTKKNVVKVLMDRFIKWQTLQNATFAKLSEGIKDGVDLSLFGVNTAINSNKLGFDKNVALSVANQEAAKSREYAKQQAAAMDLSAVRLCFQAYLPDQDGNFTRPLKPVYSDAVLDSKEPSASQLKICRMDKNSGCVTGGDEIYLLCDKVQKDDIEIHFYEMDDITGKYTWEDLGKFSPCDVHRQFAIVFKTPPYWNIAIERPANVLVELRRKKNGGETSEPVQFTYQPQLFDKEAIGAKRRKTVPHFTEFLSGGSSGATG
Kind of test: protein-binding microarray (PBM); PBM: ~300 nM protein, 6 mM HEPES pH 7.8, 80 mM KCl, 0.5 mM EDTA, 0.5 mM EGTA, 6% glycerol, 35 ng/ul poly-dIdC, 1% milk, 1 h, room temperature; Ap Aiptasia and Nv Nematostella (sea anemones) / Co Capsaspora / Aq Amphimedon (sponge) / Dm Drosophila / Hu human; RHD is the Rel homology domain; high values mean tight binding. As to conditions: dsDNA, one strand shown.

For test [2], the target named is GST-Hu-p50 (Homo sapiens, UniProt P19838 7-356). The description is as above. The settings on record: dsDNA, one strand shown.
Sequence of GST-Hu-p50 (P19838 7-356): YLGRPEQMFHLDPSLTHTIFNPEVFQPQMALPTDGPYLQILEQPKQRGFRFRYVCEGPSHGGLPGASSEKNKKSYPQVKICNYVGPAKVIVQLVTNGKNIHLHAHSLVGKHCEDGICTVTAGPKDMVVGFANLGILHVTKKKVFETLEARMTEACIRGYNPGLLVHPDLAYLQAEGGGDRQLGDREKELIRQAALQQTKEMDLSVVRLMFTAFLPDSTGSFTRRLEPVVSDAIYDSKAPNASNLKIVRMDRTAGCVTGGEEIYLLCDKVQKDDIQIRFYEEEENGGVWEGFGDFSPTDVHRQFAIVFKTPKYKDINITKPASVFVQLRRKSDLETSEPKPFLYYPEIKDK

Consider “CCGATTAACATCAATGGGTTTTCTGATGTTAATCGGGTCTTGATTCGCTTGACGCTGCTG”, for which the values for the binding signal in test [1] and in test [2] were 2.25 z-score and 1.9 z-score, respectively.
For the sequence “CCGATTAACATCAAAGGAATCCCTGATGTTAATCGGGTCTTGATTCGCTTGACGCTGCTG”, the values for the binding signal in test [1] and in test [2] were 1.78 z-score and 1.2 z-score, respectively.
Turning to “CCGATTAACATCAAAGGTCCCCCTGATGTTAATCGGGTCTTGATTCGCTTGACGCTGCTG”, the binding signal in test [1] came out at 4.32 z-score; in test [2] it was 3.35 z-score.
The matching figures for “CCGATTAACATCAGACCTCCCCCTGATGTTAATCGGGTCTTGATTCGCTTGACGCTGCTG”: 4.4 z-score and 3.87 z-score.
As to “CCGATTAACATCAGGGGGGCACCTGATGTTAATCGGGTCTTGATTCGCTTGACGCTGCTG”, the binding signal stood at 2 z-score in test [1] and 3.33 z-score in test [2].
Take “CCGATTAACATCAGGGGACGGGATGATGTTAATCGGGTCTTGATTCGCTTGACGCTGCTG”: the binding signal in test [1] was 3.93 z-score; in test [2], 3.73 z-score.
The matching figures for “CCGATTAACATCACGGGAACCCCTGATGTTAATCGGGTCTTGATTCGCTTGACGCTGCTG”: 2.26 z-score and 3.43 z-score.
In the case of “CCGATTAACATCAAAAATCCCTATGATGTTAATCGGGTCTTGATTCGCTTGACGCTGCTG”, the binding signal in test [1] amounted to 4.2 z-score; in test [2], 4.72 z-score.
With “CCGATTAACATCAAGTATTCCCATGATGTTAATCGGGTCTTGATTCGCTTGACGCTGCTG”, the binding signal in test [1] stood at 2.35 z-score; in test [2] it was 1.64 z-score.
Taken in the same sequence, the figures for “CCGATTAACATCACGTATTTCCCTGATGTTAATCGGGTCTTGATTCGCTTGACGCTGCTG” were 4.49 z-score and 3.02 z-score.
Take “CCGATTAACATCAGGATCTCCCCTGATGTTAATCGGGTCTTGATTCGCTTGACGCTGCTG”: the binding signal in test [1] came out at 5.15 z-score; in test [2] it was 4.48 z-score.
Taken in the same sequence, the figures for “CCGATTAACATCAGGGGGTGAAATGATGTTAATCGGGTCTTGATTCGCTTGACGCTGCTG” were 4.3 z-score and 4.19 z-score.
